Here are results for eight molecules from PubChem BioAssay.

Structures are written as SMILES. The source made the active and inactive calls.

Assay [1] has as its system Plasmodium falciparum Sir2 (PF13_0152, Sir2A). The experiment in a line: Plasmodium falciparum Sir2A binding compounds – biochemical, small-molecule microarray, 635 nm fluorescence, primary screen (AID 1098).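 Note: score merges spot fluorescence intensity with its signal-to-noise ratio.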 The settings on record: fluorescence 635 nm, higher = more signal.
Assay [2] is described as follows: probe aDKK1 binding to arrayed compounds – biochemical, biotinylated probe, 635/667 nm fluorescence, primary screen (AID 1099).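 Note: score merges 667nm spot fluorescence with signal to noise across triplicate slides.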 The settings on record: small-molecule microarray, higher = more signal.
Assay [3] is described as follows: probe aCHRDL2 binding to arrayed compounds – biochemical, biotinylated probe, 635/667 nm fluorescence, primary screen (AID 1100). The settings on record: small-molecule microarray, higher = more signal.
Assay [4] is described as follows: change in splice reporter luminescence, either direction, cell-based, HEK293, spliceosome inhibition project, primary screen (AID 1101).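 Note: HEK293 cells carrying a splicing-competent luciferase reporter gene; test concentration not given here.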 The settings on record: HEK293 splicing luciferase reporter, 24 h, higher = more signal, called active from +8 up or from −8 down.
The target of assay [5] is Fibroblast growth factor 10 (Homo sapiens) (UniProt O15520). The experiment in a line: compounds binding fibroblast growth factor 10 – biochemical, small-molecule microarray, 635 nm fluorescence, primary screen (AID 1102). The settings on record: FGF10 binding, fluorescence 635 nm, higher = more signal.
For assay [6], the system named is glycogen synthase kinase-3 (GSK3A per assay name; protocol says GSK3B). The experiment in a line: compounds binding glycogen synthase kinase-3 – biochemical, small-molecule microarray, 635 nm fluorescence, GSK3A, primary screen (AID 1103). Note: the record names both GSK3A and GSK3B. The settings on record: fluorescence 635 nm, higher = more signal.
Assay [7] addresses Epidermal growth factor receptor (Homo sapiens) (UniProt P00533). The experiment in a line: compounds binding epidermal growth factor receptor – biochemical, small-molecule microarray, 635 nm fluorescence, primary screen (AID 1104).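 Note: score merges 667 nm emission intensity with spot signal to noise over triplicate slides.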 As to conditions: EGFR binding, higher = more signal.
Assay [8] concerns the target Follistatin-related protein 3 (Homo sapiens) (UniProt O95633). The experiment in a line: compounds binding follistatin-related protein 3 – biochemical, small-molecule microarray, 635 nm fluorescence, primary screen (AID 1105).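 Note: score merges emission near 667 nm and signal to noise per printed spot across three slides.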 The settings on record: FSTL3 binding, higher = more signal.
Assay [9] has as its target Dickkopf-related protein 1 (Homo sapiens) (UniProt O94907). The experiment in a line: small molecules binding DKK1 protein – biochemical, small-molecule microarray, 635 nm fluorescence scan, primary screen (AID 1106).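 Note: score merges emission near 667 nm with signal to noise over three replicate slides.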 As to conditions: higher = more signal.
Assay [10] concerns Inhibin beta A chain (activin A). Briefly: small molecules binding activin A – biochemical, small-molecule microarray, 635 nm fluorescence scan, primary screen (AID 1107).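 Note: mouse activin A protein probed at 4.33 µg/mL on printed slides; score merges bound-protein fluorescence near 667 nm with spot signal-to-noise.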 As to conditions: INHBA, higher = more signal.
Assay [11] deals with Human papillomavirus type 1a protein E7 (residues 44-93). The experiment in a line: small molecules binding HPV E7 44-93 – biochemical, small-molecule microarray, residues 44-93, 635 nm fluorescence, primary screen (AID 1108).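 Note: E7 fragment applied at 1 µg/mL in TBST for 1 h at 4 C; score combines spot fluorescence with its signal to noise ratio.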 As to conditions: fluorescence 635 nm, higher = more signal.
The nature of assay [12]: hepatitis C replication reporter changes, two-sided – Huh7 cells, luciferase reporter, HCV replication inhibitor project, primary screen (AID 1109).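 Note: huh7 hepatoma cells harbouring a luciferase neomycin HCV replicon reporter; luciferase luminescence as measure of HCV replicon replication; test concentration not given here.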 The settings on record: Huh7 HCV replicon luciferase reporter, 48 h; higher = more signal. For orientation: Reporter assays use an easily measured gene product as a stand-in for the process of interest.
Assay [13] has as its target Left-right determination factor 2 (Homo sapiens) (UniProt O00292). The experiment in a line: small molecules binding LEFTY2 protein – biochemical, small-molecule microarray, 635 nm fluorescence scan, primary screen (AID 1110). As to conditions: higher = more signal.
Assay [14] deals with Calmodulin-1 (Homo sapiens) (UniProt P0DP23). The experiment in a line: small molecules binding calmodulin-1 with EGTA – biochemical, small-molecule microarray, Cy5-labelled CALM1, profiling panel (AID 1111).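 Note: labelled calmodulin applied in Tris saline Tween buffer holding calcium plus EGTA and DTT.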 As to conditions: Cy5-CALM1 binding fluorescence, higher = more signal.
Assay [15] has the same target. Briefly: small molecules binding Ca-loaded calmodulin-1 – biochemical, small-molecule microarray, Cy5-labelled CALM1, plus calcium, artefact control for SMM control-protein annotation, profiling panel (AID 1112).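 Note: score merges spot fluorescence with signal to noise from triplicate slides.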 As to conditions: Cy5-CALM1 binding fluorescence, higher = more signal.
Assay [16] is described as follows: probe aWnt5a binding to arrayed compounds – biochemical, biotinylated probe, 635/667 nm fluorescence, primary screen (AID 1113).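 Note: score merges 667 nm fluorescence intensity with signal-to-noise per printed feature.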 As to conditions: small-molecule microarray, higher = more signal.
Assay [17] can be described thus: probe aShh binding to arrayed compounds – biochemical, biotinylated probe, 635/667 nm fluorescence, primary screen (AID 1114).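 Note: probe is biotin-labelled aShh protein from a stem cell growth factor screen; measures binding of labelled protein to compounds printed on the slide; score merges feature fluorescence at 667 nm with signal-to-noise.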 As to conditions: small-molecule microarray, higher = more signal.
The nature of assay [18]: probe aNog binding to arrayed compounds – biochemical, biotinylated probe, 635/667 nm fluorescence, primary screen (AID 1115).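 Note: probe is biotinylated aNog protein used at 0.15 µg/mL for 1 h at 4 C; z-score combines 667 nm fluorescence of each spot with its signal to noise.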 As to conditions: small-molecule microarray, higher = more signal.
Assay [19] addresses Torsin-1A-interacting protein 1 (Homo sapiens) (UniProt Q5JTV8). Briefly: compound microarray binding of lysate hLAP1 – cell lysate, small-molecule microarray, COS7 lysate, 635/667 nm fluorescence, primary screen (AID 1116). The settings on record: 635 nm fluorescence, higher = more signal.
Assay [20] addresses Alpha-bungarotoxin (Bungarus multicinctus) (UniProt P60615). The experiment in a line: compounds binding labelled alpha-BTX control protein – biochemical, small-molecule microarray, Alexa647 label, 635/667 nm fluorescence, artefact control for SMM control protein annotation, profiling panel (AID 1117). The settings on record: alpha-BTX-A647 binding fluorescence, higher = more signal.

Sequence of Follistatin-related protein 3 (Homo sapiens) (O95633 whole entry, looked up): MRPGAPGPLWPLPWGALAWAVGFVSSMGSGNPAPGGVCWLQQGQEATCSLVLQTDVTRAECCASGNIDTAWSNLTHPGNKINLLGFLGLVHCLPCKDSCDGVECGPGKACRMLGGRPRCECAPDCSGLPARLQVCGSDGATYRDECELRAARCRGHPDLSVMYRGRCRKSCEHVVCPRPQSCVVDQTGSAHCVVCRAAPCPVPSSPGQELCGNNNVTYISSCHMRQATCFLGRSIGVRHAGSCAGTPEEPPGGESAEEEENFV
Sequence of Dickkopf-related protein 1 (Homo sapiens) (O94907 whole entry, looked up): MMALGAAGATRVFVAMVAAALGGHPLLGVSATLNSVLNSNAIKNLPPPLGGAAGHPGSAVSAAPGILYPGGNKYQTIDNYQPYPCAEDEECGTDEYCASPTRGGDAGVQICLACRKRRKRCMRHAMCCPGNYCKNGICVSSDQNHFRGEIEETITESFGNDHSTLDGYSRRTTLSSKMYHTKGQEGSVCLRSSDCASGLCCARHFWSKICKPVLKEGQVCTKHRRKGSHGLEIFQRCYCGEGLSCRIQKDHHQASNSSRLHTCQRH
Sequence of Fibroblast growth factor 10 (Homo sapiens) (O15520 whole entry, looked up): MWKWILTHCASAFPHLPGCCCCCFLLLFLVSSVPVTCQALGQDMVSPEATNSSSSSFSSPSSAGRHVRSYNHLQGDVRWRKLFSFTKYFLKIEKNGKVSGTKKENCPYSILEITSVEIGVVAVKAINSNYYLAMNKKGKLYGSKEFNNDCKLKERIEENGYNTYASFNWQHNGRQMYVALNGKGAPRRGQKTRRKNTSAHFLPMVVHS
Sequence of Alpha-bungarotoxin (Bungarus multicinctus) (P60615 whole entry, looked up): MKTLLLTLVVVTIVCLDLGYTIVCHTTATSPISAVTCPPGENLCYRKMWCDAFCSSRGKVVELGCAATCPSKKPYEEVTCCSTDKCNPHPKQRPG
Sequence of Torsin-1A-interacting protein 1 (Homo sapiens) (Q5JTV8 whole entry, looked up): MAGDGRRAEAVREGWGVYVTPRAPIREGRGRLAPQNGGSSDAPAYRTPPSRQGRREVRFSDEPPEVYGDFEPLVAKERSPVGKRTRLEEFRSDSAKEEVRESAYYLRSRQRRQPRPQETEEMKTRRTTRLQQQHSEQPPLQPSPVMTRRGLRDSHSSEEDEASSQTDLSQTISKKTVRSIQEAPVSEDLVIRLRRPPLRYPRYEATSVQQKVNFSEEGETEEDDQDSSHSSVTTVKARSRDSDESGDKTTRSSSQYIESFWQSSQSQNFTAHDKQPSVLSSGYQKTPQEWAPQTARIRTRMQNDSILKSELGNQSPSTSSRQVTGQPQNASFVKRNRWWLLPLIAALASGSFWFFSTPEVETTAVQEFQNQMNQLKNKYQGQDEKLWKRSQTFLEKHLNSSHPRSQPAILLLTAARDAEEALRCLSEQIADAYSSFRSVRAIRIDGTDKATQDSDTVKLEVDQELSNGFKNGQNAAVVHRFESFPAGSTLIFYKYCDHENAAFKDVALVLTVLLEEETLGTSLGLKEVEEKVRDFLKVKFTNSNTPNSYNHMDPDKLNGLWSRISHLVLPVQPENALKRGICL
Sequence of Epidermal growth factor receptor (Homo sapiens) (P00533 whole entry, looked up): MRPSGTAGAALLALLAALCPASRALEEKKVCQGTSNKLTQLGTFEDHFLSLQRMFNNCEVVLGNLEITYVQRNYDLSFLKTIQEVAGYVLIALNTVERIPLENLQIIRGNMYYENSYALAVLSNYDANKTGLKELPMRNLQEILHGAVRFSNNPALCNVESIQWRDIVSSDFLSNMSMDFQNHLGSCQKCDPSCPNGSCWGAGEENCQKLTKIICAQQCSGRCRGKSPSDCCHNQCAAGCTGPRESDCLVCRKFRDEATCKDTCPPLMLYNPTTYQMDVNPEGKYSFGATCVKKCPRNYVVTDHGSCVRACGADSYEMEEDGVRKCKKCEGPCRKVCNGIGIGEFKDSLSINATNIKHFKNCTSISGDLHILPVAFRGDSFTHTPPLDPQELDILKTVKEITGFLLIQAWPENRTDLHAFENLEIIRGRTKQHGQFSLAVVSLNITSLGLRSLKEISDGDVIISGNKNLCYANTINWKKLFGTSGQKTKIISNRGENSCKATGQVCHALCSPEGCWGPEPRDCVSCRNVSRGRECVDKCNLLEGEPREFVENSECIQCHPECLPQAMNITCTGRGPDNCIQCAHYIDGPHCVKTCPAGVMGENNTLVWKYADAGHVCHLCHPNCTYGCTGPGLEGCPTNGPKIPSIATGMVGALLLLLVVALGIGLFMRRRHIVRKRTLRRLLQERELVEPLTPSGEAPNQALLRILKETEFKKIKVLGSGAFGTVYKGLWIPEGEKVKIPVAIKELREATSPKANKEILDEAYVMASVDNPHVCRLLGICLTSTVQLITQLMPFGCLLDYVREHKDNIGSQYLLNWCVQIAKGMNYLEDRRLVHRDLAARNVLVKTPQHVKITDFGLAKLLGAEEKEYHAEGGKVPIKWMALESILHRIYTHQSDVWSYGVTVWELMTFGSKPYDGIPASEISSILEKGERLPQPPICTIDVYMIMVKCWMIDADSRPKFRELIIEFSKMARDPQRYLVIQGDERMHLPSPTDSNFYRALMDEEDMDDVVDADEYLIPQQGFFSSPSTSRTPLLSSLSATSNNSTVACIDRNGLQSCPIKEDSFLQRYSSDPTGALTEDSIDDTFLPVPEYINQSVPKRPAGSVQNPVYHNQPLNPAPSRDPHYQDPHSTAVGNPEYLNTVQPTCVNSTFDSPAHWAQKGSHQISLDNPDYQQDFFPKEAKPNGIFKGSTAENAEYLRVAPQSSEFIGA
Sequence of Left-right determination factor 2 (Homo sapiens) (O00292 whole entry, looked up): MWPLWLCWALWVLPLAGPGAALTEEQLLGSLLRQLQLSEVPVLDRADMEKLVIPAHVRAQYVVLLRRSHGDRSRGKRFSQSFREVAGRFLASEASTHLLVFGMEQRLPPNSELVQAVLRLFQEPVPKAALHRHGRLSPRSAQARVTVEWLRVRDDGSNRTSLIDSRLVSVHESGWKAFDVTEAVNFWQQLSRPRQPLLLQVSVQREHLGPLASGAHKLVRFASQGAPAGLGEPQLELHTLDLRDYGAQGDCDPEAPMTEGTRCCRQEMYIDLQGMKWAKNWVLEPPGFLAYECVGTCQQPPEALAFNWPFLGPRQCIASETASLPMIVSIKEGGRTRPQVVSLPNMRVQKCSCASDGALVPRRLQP

As to `C=CCC(OC(C)=O)[C@@H]1[C@@H](N(Cc2ccc(-c3ccccc3)cc2)C(=O)Cc2ccc(F)cc2)c2cc(OCCCO)ccc2N1C(=O)c1ccc(-c2ccccc2)cc1` (stereo not given in full), the composite z-score was 0.152 in assay [1]; -0.0501 in assay [2]; 0.216 in assay [3]; 0.152 in assay [5]; -1.02 in [6]; -0.376 in assay [7]. Moreover, the composite z-score was 0.268 in assay [8]; -0.282 in assay [9]; 0.778 in assay [10]; -0.866 in [11]; -0.177 in [13]; -0.454 in [14]. The composite z-score in assay [15] is 0.266; in [16], -0.1; in assay [17], 0.0048; in [18], -0.143; in assay [19], 0.205; in [20], -0.257. For the same molecule, the z-score in assay [4] is -2.23 (inactive); in assay [12], -1.23.

Regarding `C=CC[C@]1(C(=O)N2CCCCC2)N=C(c2ccc(OCCCO)cc2)O[C@H]1c1ccccc1`, the composite z-score is 1.25 in [1]; 1.16 in assay [2]; 1.11 in assay [3]; 0.228 in assay [5]; 1.3 in assay [6]; 0.0792 in [7]. For the same molecule, the composite z-score in assay [8] is -0.0013; in [9], 0.191; in assay [10], 1.11; in assay [11], 0.254; in assay [13], 0.32; in assay [14] it was 0.0382. For the same molecule, the composite z-score in [15] is -0.0541; in assay [16], 0.15; in assay [17], -0.155; in assay [18] it was 2.28; in [19], 1.55; in [20], 0.741. Besides, the z-score in assay [4] was -0.0569 (inactive); in [12], -1.98.

Take `COCCCNC(=O)C1N=C(c2ccc(OCCCO)cc2)N(c2ccccc2)O1` (stereo not given): the composite z-score in assay [1] came to 0.87; in [2], 0.0045; in [3], 0.203; in assay [5] it was 1.3; in assay [6] it was 0.781; in assay [7] it was 0.241. The composite z-score in assay [8] was 0.784; in assay [9] it was 0.383; in assay [10] it was -0.6; in [11] it was 1.41; in [13], 0.382; in assay [14], 1.08. Moreover, the composite z-score in assay [15] is 0.131; in [16], -0.0286; in assay [17], -0.0035; in assay [18], 0.752; in assay [19], 0.477; in assay [20], 0.649. The z-score in [4] is -0.27 (inactive); in [12], -1.46.

With `CCCCCN1CC=CC23O[C@@H]4/C=C\CCCOC(=O)C4[C@H]2C(=O)N(CCCO)[C@@H]3C1=O` (stereo not given in full), the composite z-score in assay [1] was 0.93; in [2] it was -0.175; in [3], 0.062; in [5], 0.0154; in [6], 1.06; in assay [7], -0.346. Further, the composite z-score was -0.352 in assay [8]; -0.663 in [9]; 1.41 in assay [10]; 0.626 in assay [11]; -0.174 in assay [13]; -0.113 in assay [14]. Besides, the composite z-score in assay [15] was 0.132; in assay [16], -0.128; in [17] it was -0.214; in [18], -0.244; in assay [19], 2.88; in [20], -0.0566. In addition, the z-score in assay [4] is 0.308 (inactive); in assay [12], -0.549.

On to `COCCCN1C(=O)[C@@]2(Cc3ccccc31)c1ccccc1C(=O)N(Cc1ccccc1C(F)(F)F)[C@H]2c1ccc(CO)cc1`, for which the composite z-score in assay [1] is 1.13; in [2], -0.106; in assay [3], -0.563; in [5], 0.94; in assay [6], 0.561; in assay [7], 0.12. For the same molecule, the composite z-score is 0.919 in assay [8]; 0.756 in assay [9]; 0.915 in assay [10]; 0.898 in [11]; 0.33 in assay [13]; -0.47 in assay [14]. Moreover, the composite z-score in assay [15] is -0.206; in assay [16], 0.439; in assay [17], -0.243; in assay [18] it was 1.79; in assay [19], 0.094; in assay [20] it was 0.33. Moreover, the z-score in assay [4] was 0.498 (inactive); in [12], -0.311.

Regarding `NCCCCCNC(=O)[C@@H]1C[C@@H]2C(=O)N[C@@H](Cc3ccccc3)C(=O)N2[C@@H]1c1cccc(OCCO)c1`, the composite z-score is 1.14 in assay [1]; 0.53 in [2]; 0.359 in assay [3]; 0.519 in assay [5]; 0.232 in [6]; -0.235 in [7]. Further, the composite z-score in assay [8] was -0.374; in assay [9] it was 0.378; in assay [10], 0.619; in assay [11], 0.762; in assay [13], -0.178; in assay [14], 0.429. Besides, the composite z-score was 0.791 in [15]; 0.404 in assay [16]; -0.0652 in [17]; 0.0256 in [18]; 0.362 in [19]; 1.69 in [20]. Also, the results for the z-score in [4] and in assay [12] were -0.0581 (inactive) and -0.988, respectively.

As to `Cc1ccc(C(C)CC(O)C2C=CC3C(=O)N(c4ccccc4)C(=O)C3N2Nc2ccc([N+](=O)[O-])cc2)o1` (stereo not given), the composite z-score in assay [1] was 0.883; in [2] it was -0.199; in assay [3], 0.904; in assay [5], 0.938; in assay [6] it was 1.27; in assay [7], 0.152. For the same molecule, the composite z-score in [8] was 0.904; in assay [9], 0.0201; in assay [10], 0.77; in assay [11] it was 1.41; in assay [13], 0.135; in [14], 1.17. Further, the composite z-score in assay [15] was -0.284; in [16], -0.0792; in assay [17] it was -0.229; in [18], 0.437; in assay [19], 0.866; in assay [20], 1.3. The z-score was 0.907 (inactive) in [4] and -0.212 in assay [12].

For `CN1C(=O)C2C=CC(C(O)c3ccc(-c4ccccc4)s3)N(N(c3ccccc3)c3ccccc3)C2C1=O` (stereo not given), the composite z-score in assay [1] is 0.61; in [2], 0.818; in [3], 0.798; in assay [5], 0.186; in assay [6] it was 0.724; in [7] it was -0.0198. The composite z-score was 0.338 in assay [8]; 0.0129 in [9]; 1.18 in [10]; 0.761 in [11]; -0.18 in [13]; 0.906 in [14]. Besides, the composite z-score in assay [15] was 0.405; in assay [16] it was 0.0324; in assay [17] it was -0.0813; in [18], 1.44; in assay [19], 0.397; in assay [20], 1.37. For the same molecule, the z-score was 0.214 (inactive) in [4] and 0.339 in [12].
